Screens (PubChem)
SW480 rereplic: induces DNA re-replication in SW480 colon adenocarcinoma cells; SW480 DNA re-replication, Hoechst DNA content imaging, 48 h; Potency, µM (series often up to 46.1 µM), hits mostly activators; 1.8% of 340,000 active; also: nearly all actives have a fitted effect of over 55% in size
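First, 250 cells per well were seeded. Next, compound or vehicle (23 nL) was pinned in, plates sat 48 hr at 37 C. Finally Hoechst was added for 40 min before fluorescence scanning.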
MCF10A rerep: inducers of DNA re-replication in MCF 10A breast cells; Potency, µM (highest dose often 46.1 µM), most hits filed as activators; MCF 10A DNA re-replication, Hoechst nuclear intensity, 48 h; 2.9% of 350,000 active; AID 624296; also: nearly all actives have a fitted effect of over 50% in size
KB-V1 MDR tox: kills drug-selected multidrug resistant KB-V1 cells. KB-V1 MDR cells viability, CellTiter-Glo, 72 h. Potency, µM (titrated, usually from 46.1 µM), most hits filed as cytotoxic. 3.4% of 400,000 active. AID 1347076; also: nearly all actives have a fitted effect of over 60% in size
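KB-V1, DMEM (no phenol red) + 10% FBS; cpd pin-transferred, titration series; 72 h, 37 degrees C; CellTiter-Glo, luminescence. Data normalized, curve-fit.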
TSG101-PTAP inh: blocks PTAP/TSG101 interaction to inhibit HIV-1 budding; Fluorescence polarization, FITC-PTAP peptide / Tsg101 binding; 340,000 tested, under 10 active; Q99816; AID 493005; Potency, µM (doses to about 115 µM), most hits filed as inhibitors; active = well fitted inhibition curve with a large enough effect in the main read-out, with a control signal flat, not every such curve was filed as active; inconclusive = small, poorly fitted or top-dose-only effect, or effect the other way, or a change in a side signal; inactive = no such curve, though single readings can be large or run the other way
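Steps: Tsg101 binding domain dispensed (10 uM final), compounds pinned in DMSO, FITC-labeled PTAP-motif peptide added (50 nM final); after 20 min binding at room temperature, polarization measured.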
KB-3-1 tox: KB-3-1 parental cell cytotoxicity; KB-3-1 viability, CellTiter-Glo ATP luminescence, 72 h; Potency, µM (highest dose often 46.1 µM), hits mostly cytotoxic; 1.4% of 400,000 active; AID 1347075; also: nearly all actives have a fitted effect of over 60% in size
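Cytotoxicity in the drug-sensitive parental line KB-3-1 was scored as loss of CellTiter-Glo luminescence following 72 h incubation with compound. Values come from curve fitting of normalized concentration-response data.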
RGS4 inhibitor: blocks human RGS4-accelerated GTP hydrolysis | Transcreener GDP fluorescence polarization, RGS4-accelerated GTP hydrolysis | P49798 | Potency, µM (highest dose often 114 µM), actives largely listed as inhibitors | 0.039% of 390,000 active; also: nearly all actives have a fitted effect of over 75% in size
Target sequence (P49798 whole entry, looked up): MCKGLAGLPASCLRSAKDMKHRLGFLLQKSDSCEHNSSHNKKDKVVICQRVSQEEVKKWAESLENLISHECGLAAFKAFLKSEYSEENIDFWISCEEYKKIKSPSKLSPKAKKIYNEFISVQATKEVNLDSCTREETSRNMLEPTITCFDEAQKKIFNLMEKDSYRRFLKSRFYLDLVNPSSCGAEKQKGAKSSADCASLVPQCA
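MLSMR compounds (23 nl, pin-transferred) preincubated 10 min at room temperature with a 500nM (2x) first reagent, then RGS4 at 900nM (2x) plus Transcreener GDP mix added; fluorescence polarization (620/688 nm) read before and after 90 min at 30 °C.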
A number is an active result; i = inactive; ? = inconclusive; nt = not tested or not shown; [ ] = dose if it differs, or a comment. Compounds with a hit are over-represented: about 6.6% of the library has one in this group of screens. Unless noted, calls follow the shape of the dose curve; as a rule, active = well fitted curve in the direction sought with a large enough effect; inconclusive = small, poorly fitted or top-dose-only effect, or another doubt; inactive = no such curve, though single readings can be large; an effect the other way counts as inactive or inconclusive.

SMILES	SW480 rereplic	MCF10A rerep	KB-V1 MDR tox	TSG101-PTAP inh	KB-3-1 tox	RGS4 inhibitor
Cn1ncc2c(N3CCN(c4ccccc4F)CC3)ncnc21	i	i	?	i	i	i
CCCN(CCC)c1nn2c(=O)c(C(=O)NCc3cc(Br)ccc3OC)cnc2s1	nt	nt	nt	nt	nt	i
CN1\C(=C/C=C/C=C/C=[N+](C)C)C(C)(C)c2ccccc21	i	?	8.2µM	i	?	i
O=C(O)c1cn(C2CC2)c2cc(N3CCNCC3)c(F)cc2c1=O	i	i	nt	nt	nt	nt
COc1cccc(NC(=O)Cn2c(=O)n(-c3cccc(OC)c3)c(=O)c3sc4ccccc4c32)c1	nt	nt	i	nt	i	i
O=C(c1ccc(NS(=O)(=O)c2ccc(F)cc2)cc1)N1CCN(c2ccccc2O)CC1	i	?	?	i	i	i
O=S(=O)(NCC(c1ccco1)S(=O)(=O)c1cccs1)c1ccc(Cl)cc1 (centres undefined)	nt	nt	nt	nt	nt	i
Cc1cc(C)cc(-n2ccnc2SCC(=O)c2c(N)n(C3CC3)c(=O)[nH]c2=O)c1	i	i	i	i	i	i
O=C(c1cn(Cc2ccccc2)nc1-c1ccccc1)N1CCN(c2ccccn2)CC1	?	i	?	i	10µM	i
COc1ccc(CN2CCN(CC(O)Cn3c4ccccc4c4ccccc43)CC2)cc1 (centres undefined)	?	?	6.5µM	i	?	i
c1ccc(CNc2nnnn2-c2ccccc2)cc1	i	i	20.6µM	i	?	i
Cc1ccccc1NC(=O)/C=C/c1ccc([N+](=O)[O-])s1	0.16µM	1.6µM	?	i	?	i
CCOc1ccc(/C=C/c2nc(C#N)c(NC3CCCCC3)o2)cc1	nt	nt	nt	nt	nt	i
CCOC(=O)C1=CCN(S(=O)(=O)c2ccccc2Br)C1c1cccc(Cl)c1 (centres undefined)	nt	nt	i	nt	i	nt
Cc1cc2n(c(=O)c1C#N)CCCN2c1cccc(Cl)c1	i	i	13µM	i	i	i
O=Cc1ccc(N2CCCC2)c(F)c1	i	?	i	i	i	i
CCOC(=O)c1ccccc1NC(=O)N1CCC(CN2CCCCC2)CC1	nt	nt	i	nt	i	i
COc1ccc(Cl)cc1NC(=O)c1cc(S(=O)(=O)NC2CCCCCC2)ccc1F	nt	nt	nt	nt	nt	i
COc1ccc(/C=C2\CCc3ccccc3C2=O)cc1OC	?	?	16.4µM	i	i	i
COc1ccc(C(=O)Nc2ccc(S(=O)(=O)N3CCOCC3)cc2)cc1[N+](=O)[O-]	i	4.6µM	?	i	i	i
CCN(CC)C(=O)Cn1c(=O)c2ccccc2n2c(=S)sc(-c3cccc(C)c3)c12	i	i	2.91µM	?	i	i
Oc1ccc(Cl)c2cccnc12	21µM	?	?	i	?	i
O=C(Nc1ccc2nc3n(c(=O)c2c1)CCCC3)c1ccccc1F	i	i	i	i	i	i
Cc1cc(C)cc(Nc2cc(C(=O)NCCCN(Cc3ccccc3)C(C)C)c3ccccc3n2)c1	nt	nt	?	nt	?	i
COc1cc(OC)c(CN2CCCCCCC2)cc1Br	i	i	i	i	i	i
SMILES	SW480 rereplic	MCF10A rerep	KB-V1 MDR tox	TSG101-PTAP inh	KB-3-1 tox	RGS4 inhibitor
CCOC(=O)c1c(C)nc2sc(C(=O)Nc3ccc(OC)cc3)c(N)c2c1-c1ccc(OC)cc1	?	3.55µM	4.11µM	i	5.8µM	i
Cc1ccc(S(=O)(=O)Nc2ccccc2/C=N/c2nc3ccccc3n2C(C)C)cc1	i	21µM	i	i	i	i
Cc1ccc(NC2=NC3(CCCC3)N=C(N)N2)c(C)c1	?	i	i	i	4.1µM	i
CC1C=Cc2ccccc2N1C(=O)c1ccccc1 (centres undefined)	i	i	i	i	i	i
Cc1cc2ccccn2c1C(=O)c1ccc([N+](=O)[O-])o1	20.6µM	?	?	i	?	i
COc1cc(/C=C(/NC(=O)c2ccccc2)C(=O)Nc2ccccc2)c([N+](=O)[O-])cc1OC	i	i	16µM	i	i	i
COc1ccc(C(=O)Cn2c(C)nc([N+](=O)[O-])c2Br)cc1	i	?	i	i	?	i
COc1cccc(NC(=O)CC(C)S(=O)(=O)c2ccc3c(c2)NC(=O)CO3)c1 (centres undefined)	nt	nt	i	nt	i	i
